# Most compounds without a hit are left out; they make up all but 21% or so of the library.
# NS1 function inh: inhibitors of influenza NS1 protein function | Potency, µM (top dose mostly 46.1 µM), without a hit: at the highest dose activity, positive = more growth | actives 0.4% (n = 270,000); further: potency means the concentration at half of the fitted maximal effect; actives are rising curves; nearly all actives have a fitted effect of over 50% in size
#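 Read-out: OD600 growth recovery of NS1-expressing budding yeast. Cells grown overnight at 30C in -URA glucose medium, washed, resuspended and diluted 1:100 in 2% galactose assay medium, pH 6.0. Same strain lacking NS1 served as positive control.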
# SARS PLpro yeast: inhibitors of SARS-CoV papain-like protease in yeast; Potency, µM (highest dose often 32.9 µM), without a hit: at the top dose activity, positive = growth rescue, actives largely listed as activators; S. cerevisiae expressing SARS-CoV PLpro, growth rescue; AID 485353; actives 0.19% (n = 330,000); further: potency means the concentration at half of the fitted maximal effect; 0% is about no effect; nearly all actives have a fitted effect of over 55% in size
# Pf growth 96h: inhibits malaria parasite growth, 96 h | P. falciparum luciferase reporter growth, 96 h | Potency, µM (doses to about 28.7 µM), without a hit: top-dose activity change, negative = inhibition, most hits filed as inhibitors | actives 6.9% (n = 320,000) | AID 504834; active means well fitted inhibition curve with a large enough effect; inconclusive means small, poorly fitted or top-dose-only effect, or another doubt; inactive means no such curve, though single readings can be large or run the other way; further: potency means the concentration at half of the fitted maximal effect; on the % scale 0 is the no-effect control and ±100 the full control effect
#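 Parasite growth measured via integrated firefly luciferase reporter in P. falciparum. Infected erythrocytes at 2% hematocrit, 0.05% parasitemia final were treated 96 hours at 37 C under 5% CO2, and luminescence was read.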
# Cycloheximide cs: counter-screen hit for Shiga toxin inhibitors, cycloheximide; cell reporter, cycloheximide protein synthesis inhibition counterscreen; max response, %; actives 12% (n = 300,000); AID 2314; in the data active means max response mostly above about 13%, no sharp cut-off; inactive means mostly below about 14%; further: read at 38.3 µM for the half of the compounds with a filed dose; 0% is about no effect
# Shiga inhibitor: blocks Shiga toxin action in Vero cells | Vero cells, Shiga toxin protein synthesis inhibition reporter | AID 2315 | actives 9.2% (n = 290,000) | inhibition, % at 38.7 µM; in the data active means inhibition mostly above about 28%, no sharp cut-off; inactive means mostly below about 43%; further: 0% is about no effect
# Pf growth 48h: inhibits P. falciparum growth in the first generation, 48 h. actives 5.9% (n = 310,000). Potency, µM (top dose mostly 28.7 µM), for inactives: at the top dose activity change, negative = inhibition, actives largely listed as inhibitors. P. falciparum luciferase growth in erythrocytes, 48 h; active means well fitted inhibition curve with a large enough effect; inconclusive means small, poorly fitted or top-dose-only effect, or another doubt; inactive means no such curve, though single readings can be large or run the other way; further: potency means the concentration at half of the fitted maximal effect; on the % scale 0 is the no-effect control and ±100 the full control effect
#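 First compound was added to culture medium, then infected red cells at 0.1% parasitemia and 2% hematocrit (final). After incubation at 37 C under 5% CO2, luciferase detection reagent was dispensed and light output recorded.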
# An asterisk follows results filed as active; ? = inconclusive; . = no result shown; [ ] = dose if it differs, or a comment. Unless noted, the call rests on the fitted dose curve.
SMILES,NS1 function inh,SARS PLpro yeast,Pf growth 96h,Cycloheximide cs,Shiga inhibitor,Pf growth 48h
O=C(c1ccc(F)cc1F)N1CCN(S(=O)(=O)c2ccc3c(c2)OCCO3)CC1,.,-10%,9.3µM*,.,.,?
Cc1cccc2c(=O)c(C(=O)NCCc3ccccc3)c[nH]c12,6%,3%,4.7µM*,15,.,21%
Cc1ccc(-c2noc(CSc3nnc(Cc4cccs4)n3-c3ccccc3)n2)cc1,1%,-13%,4.7µM*,-3,-2,-11%
COc1ccc(-c2cc3ncc(C(C)=O)c(C)n3n2)cc1,-2%,1%,?,28*,68*,78%
O=C(COC(=O)c1ccccn1)c1ccc([N+](=O)[O-])cc1,4%,-2%,41%,10,41*,?
O=C(Nc1ccc(Cl)cc1)N1CCSC1=NCc1ccccc1,-1%,2%,-16%,34,25,7%
CCOc1ccc2c(C)nc(NC3=NC(C)(C)C=C(C)N3)nc2c1,-2%,8%,12µM*,4,-8,10µM*
O=C(Nc1cc(SCCO)cc([N+](=O)[O-])c1)c1ccco1,0%,-4%,9%,-4,2,19%
O=C(Cn1ccc([N+](=O)[O-])n1)NCCc1c[nH]c2ccccc12,.,2%,-24%,58*,92*,-1%
CN(C)S(=O)(=O)c1ccc2c(c1)c(=O)c(C(=O)N1CCOCC1)cn2C,2%,-2%,117%,-2,-12,.
Cc1cccn2c(=O)c(C=C(C#N)C#N)c(N3CCN(c4cccc(Cl)c4)CC3)nc12,5%,-3%,?,-3,-3,7.4µM*
Cc1ccc(NC(=S)NCC(O)c2ccccc2)c(C)c1 (configuration not stated),4%,2%,-22%,2,8,-20%
COc1ccc(C(CNC(=O)c2oc3cc(C)c(Cl)cc3c2C)N2CCCCC2)cc1 (configuration not stated),19%,6%,-5%,-5,-9,5.2µM*
Cc1ccnc(NC(=S)NC(=O)c2cncc(Br)c2)c1,12%,-7%,0%,25*,6,63%
CCc1ccc2[nH]c(=O)c(C(c3nnnn3CC3CCCO3)N3CCCc4ccccc43)cc2c1 (configuration not stated),-29%,3%,?,9,-10,12µM*
O=C(c1ccco1)n1nc(-c2ccccc2)nc1NCc1ccco1,-9%,1%,0%,7,14,28%
COc1ccc(CNC(=O)CN(C)S(=O)(=O)c2ccc3c(c2)OCCO3)cc1OC,.,-1%,?,.,.,?
O=C1CN(C(=O)C2CCC(=O)N(CCc3ccc(Cl)cc3)C2)CCN1 (configuration not stated),-4%,9%,1%,-1,-6,0%
COc1ccc(-c2nnn(CC(=O)Nc3ccc4c(c3)OCCO4)n2)cc1OC,.,-4%,?,.,.,?
COc1c(Cl)cc(C(=O)NCc2ccco2)cc1Cl,-13%,-5%,?,-2,3,62%
C=CCC(C(=O)OC)(C(=O)OC)c1ccccc1[N+](=O)[O-],-4%,0%,0%,-2,-6,-9%
Cc1ccc(OCC(=O)Nc2cccc(C)n2)c(C)c1,-10%,-5%,.,36*,77*,228%
CCOC(=O)c1ccccc1-c1csc(N)n1,-5%,3%,22%,-3,-12,14%
CCNC(=S)N(CCc1ccccc1C)Cc1cc2cc(OC)c(OC)cc2[nH]c1=O,16%,-3%,?,-4,-7,?
COc1ccc(-c2nc(C(=O)NCC3CCCO3)cc3c2[nH]c2ccccc23)cc1 (configuration not stated),-46%,0%,7.4µM*,-3,-6,5.2µM*
COc1cccc(NC(=O)Cn2cc(C#N)c3ccccc32)c1,18%,-1%,67%,-2,10,15µM*
O=C(Nc1cccc(O)c1)c1ccc(Br)cc1,-76%,-2%,8%,45*,69*,150%
CC1CCCCN1Cc1c(O)ccc2c(=O)c(-c3ccccc3)coc12 (configuration not stated),2%,4%,37%,9,26,7%[0.00184 µM]
c1ccc(-c2nn[nH]n2)cc1,2%,-3%,25%,-3,-9,0%
O=C(CCCN1C(=O)c2ccccc2C1=O)Nc1ccc2c(c1)OCCO2,.,-1%,?,7,16,-3%[5.75 µM]

# From PubChem BioAssay
